Measurements: PubChem BioAssay (NCI)
About 83,000 compounds went through this panel and 20% of them were active in at least one assay; those are over-represented in the sample as a whole.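 Negative percent growth values reflect cell death: -40 means 40% of the cells present at the start died, and -100 means all died.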 Values without a mark were called inactive. Activity calls are given as the source filed them. The calls were made as follows: active = growth percent below 10; inactive = the rest.

tested on: NCI-H226 lung; experiment: NCI-60 one-dose screen, 48 h (100 = growth as untreated, 0 = no growth, -100 = all killed); details: 10 µM unless noted

SMILES | growth
COC(=O)C1=Nc2ccc(F)cc2/C1=C\c1sc(Nc2ccc(O)cc2)nc1O | 78.2%
COc1ccc(OC)c(Nc2nnc(-c3ccc(Cl)cc3)o2)c1 | 93.8%
O=C(OC[C@@H]1CO1)c1cccc2c(=O)c3ccccc3[nH]c12 | -24.6% (active)
CNC(=O)c1c(NC(=O)c2ccc(C(C)(C)C)cc2)sc2c(CN(C)C)c(O)ccc12 | 95%
C=C1C(=O)O[C@H]2[C@H]1CC/C(COC(=O)c1cc3cc(F)ccc3[nH]1)=C\CC[C@@]1(C)O[C@@H]21 | -41.3% (active)
Brc1ccc(-c2cnc3nonc3n2)cc1 | 100%
CC(C)CN1CC(C(=O)Nc2ccc3c(c2)-c2ccccc2C3)CC1=O (configuration not stated) | 64.9% [50 µM]
COc1cc2ncnc(Nc3ccc(F)c(Cl)c3)c2cc1OCC(=O)N1CCN(c2ccc(F)cc2)CC1 | 96.3%
COc1ccc(-c2cn(-c3ccc(Cl)cc3)c(SCC(=O)c3ccc([N+](=O)[O-])cc3)n2)cc1 | 91.3%
CCN(CC)S(=O)(=O)c1ccc(S(=O)(=O)N2CCC[C@@H](C(=O)N3CCN(C(=O)OC(C)(C)C)CC3)C2)cc1 | 77.9%
O=C(c1ccc(Cl)cc1Cl)N1c2ccccc2Sc2ccccc21 | 68%
COc1ccc(C2C3=C(COC3=O)N(CCO)c3cc4c(cc32)OCCO4)cc1OC (configuration not stated) | 41.2%
N#C/C(=C\c1ccc(-c2ccc(Cl)cc2)o1)c1ccc(Cl)cc1 | 30%
COc1ccc(C2CC(c3ccc(Nc4nc(Nc5ccc(F)cc5)nc(Nc5ccc(F)cc5)n4)cc3)=NN2C(C)=O)cc1 (configuration not stated) | 106%
CCN(CC)CCOc1nc2c3ccc(Cl)cc3nn2c2ccccc12 | 47.1%
COc1cc2c(cc1O)[C@@]1(C)[C@H](c3ccccc3Br)OC(=O)N1CC2 | 83.9%
CC(C)(C)c1cc(C=Nc2cccc(C(F)(F)F)c2)c(O)c(C(C)(C)C)c1 | 91.4%
CCCCCCNc1nc(NCCCCCC)c2[nH]c(NCCCCCC)nc2n1 | 92.1%
COc1ccc(C2C(C#N)=C(N)Oc3c2sc2c(Br)cccc32)cc1 (configuration not stated) | 49.2%
CC(/C=C1\SC(=S)N(CC(=O)NC(Cc2c[nH]c3ccccc23)C(=O)O)C1=O)=C\c1ccccc1 (configuration not stated) | 102%

SMILES | growth
CCOC(=O)c1c(NC(=O)c2ccc(OC)cc2)sc2c(CN(C)C)c(O)ccc12 | 101%
O=C(CCCCl)NNc1nccc(Nc2ccc(S(=O)(=O)Nc3ccncc3)cc2)n1 | 104%
Nc1ncnc2c1c(-c1ccc(Oc3ccccc3)cc1)nn2CC1SSCC1O (configuration not stated) | 23.4%
COc1ccc(NC(=O)c2sc3nc(C)c(C(O)c4ccccc4)cc3c2N)cc1 (configuration not stated) | 57.9%
COc1cccc(C(=O)OCC(O)C(=O)NC23CC4CC(CC(C4)C2)C3)c1 (configuration not stated) | 93.5%
O=C(CBr)CN1C(=O)c2ccccc2C1=O | 98.7%
O=C(NCc1ccccc1O)c1cccc2ccccc12 | 76.7%
CCn1cc(C(=O)NN=C2CCCCCC2)c(=O)c2ccc(C)nc21 | 82%
Nc1c(C(=O)Nc2ccccn2)sc2nc3c(cc12)C(O)CCC3 (configuration not stated) | 57.7%
COc1ccc(NC(=O)c2ccc(C(=O)Nc3ccc(OC)cc3OC)cc2)c(OC)c1 | 71.5%
O=C(Nc1ncc(Cc2ccccc2Cl)s1)c1cccs1 | 85.1%
COc1ccc2nc3ccccc3c(NCc3ccccc3)c2c1 | 34.4%
Fc1ccc(COc2ccc(Nc3ncnc4sc5c(c34)CCCC5)cc2)cc1 | 102%
COc1ccc(C2=Nc3c/c(=C\c4c(O)[nH]c5cc(Cl)ccc45)ccc3=N2)cc1 | 84.1%
N#Cc1c(N2CCOCC2)nc(=S)[nH]c1-c1ccccc1 | 72.5%
O=C1CCC(C(=O)NN(c2ccccc2)c2ccccc2)N1 (configuration not stated) | 96.3%
C/C(C=O)=C\c1ccc2c(c1)OCO2 | 85.2%
COc1cc2c(/C=C3\C(=O)Nc4ccccc43)c(C(=O)O)[nH]c2cc1C | 89.2%
C/C(=N\Nc1nc(C)cs1)c1cc2ccccc2o1 | 76.7%

tested on: NCI-H322M lung; experiment: as above; details: 10 µM unless noted

SMILES | growth
COC(=O)C1=Nc2ccc(F)cc2/C1=C\c1sc(Nc2ccc(O)cc2)nc1O | 96.7%
COc1ccc(OC)c(Nc2nnc(-c3ccc(Cl)cc3)o2)c1 | 56.9%
O=C(OC[C@@H]1CO1)c1cccc2c(=O)c3ccccc3[nH]c12 | -13% (active)
CNC(=O)c1c(NC(=O)c2ccc(C(C)(C)C)cc2)sc2c(CN(C)C)c(O)ccc12 | 17.1%
COc1ccc2[nH]cc(-c3nc(-c4cn(C)c5ccncc45)cs3)c2c1 | 90.9%
Brc1ccc(-c2cnc3nonc3n2)cc1 | 94%
CC(C)CN1CC(C(=O)Nc2ccc3c(c2)-c2ccccc2C3)CC1=O (configuration not stated) | 69.6% [50 µM]
COc1cc2ncnc(Nc3ccc(F)c(Cl)c3)c2cc1OCC(=O)N1CCN(c2ccc(F)cc2)CC1 | 36.5%
COc1ccc(-c2cn(-c3ccc(Cl)cc3)c(SCC(=O)c3ccc([N+](=O)[O-])cc3)n2)cc1 | 81.1%
CCN(CC)S(=O)(=O)c1ccc(S(=O)(=O)N2CCC[C@@H](C(=O)N3CCN(C(=O)OC(C)(C)C)CC3)C2)cc1 | 88.5%
O=C(c1ccc(Cl)cc1Cl)N1c2ccccc2Sc2ccccc21 | 85.2%
COc1ccc(C2C3=C(COC3=O)N(CCO)c3cc4c(cc32)OCCO4)cc1OC (configuration not stated) | 51.4%
N#C/C(=C\c1ccc(-c2ccc(Cl)cc2)o1)c1ccc(Cl)cc1 | 69.2%
COc1ccc(C2CC(c3ccc(Nc4nc(Nc5ccc(F)cc5)nc(Nc5ccc(F)cc5)n4)cc3)=NN2C(C)=O)cc1 (configuration not stated) | 87.5%
CCN(CC)CCOc1nc2c3ccc(Cl)cc3nn2c2ccccc12 | 29.2%
COc1cc2c(cc1O)[C@@]1(C)[C@H](c3ccccc3Br)OC(=O)N1CC2 | 116%
CC(C)(C)c1cc(C=Nc2cccc(C(F)(F)F)c2)c(O)c(C(C)(C)C)c1 | 95.3%
CCCCCCNc1nc(NCCCCCC)c2[nH]c(NCCCCCC)nc2n1 | 1.94% (active)
CC(/C=C1\SC(=S)N(CC(=O)NC(Cc2c[nH]c3ccccc23)C(=O)O)C1=O)=C\c1ccccc1 (configuration not stated) | 102%

SMILES | growth
CCOC(=O)c1c(NC(=O)c2ccc(OC)cc2)sc2c(CN(C)C)c(O)ccc12 | 89.6%
O=C(CCCCl)NNc1nccc(Nc2ccc(S(=O)(=O)Nc3ccncc3)cc2)n1 | 102%
Nc1ncnc2c1c(-c1ccc(Oc3ccccc3)cc1)nn2CC1SSCC1O (configuration not stated) | 34.8%
COc1ccc(NC(=O)c2sc3nc(C)c(C(O)c4ccccc4)cc3c2N)cc1 (configuration not stated) | 56.8%
COc1cccc(C(=O)OCC(O)C(=O)NC23CC4CC(CC(C4)C2)C3)c1 (configuration not stated) | 96.4%
O=C(CBr)CN1C(=O)c2ccccc2C1=O | 101%
O=C(NCc1ccccc1O)c1cccc2ccccc12 | 95.9%
CCn1cc(C(=O)NN=C2CCCCCC2)c(=O)c2ccc(C)nc21 | 88.7%
Nc1c(C(=O)Nc2ccccn2)sc2nc3c(cc12)C(O)CCC3 (configuration not stated) | 36.5%
COc1ccc(NC(=O)c2ccc(C(=O)Nc3ccc(OC)cc3OC)cc2)c(OC)c1 | 91.3%
O=C(Nc1ncc(Cc2ccccc2Cl)s1)c1cccs1 | 78%
COc1ccc2nc3ccccc3c(NCc3ccccc3)c2c1 | 29.5%
Fc1ccc(COc2ccc(Nc3ncnc4sc5c(c34)CCCC5)cc2)cc1 | 86.9%
COc1ccc(C2=Nc3c/c(=C\c4c(O)[nH]c5cc(Cl)ccc45)ccc3=N2)cc1 | 91.2%
N#Cc1c(N2CCOCC2)nc(=S)[nH]c1-c1ccccc1 | 76.4%
O=C1CCC(C(=O)NN(c2ccccc2)c2ccccc2)N1 (configuration not stated) | 107%
C/C(C=O)=C\c1ccc2c(c1)OCO2 | 135%
COc1cc2c(/C=C3\C(=O)Nc4ccccc43)c(C(=O)O)[nH]c2cc1C | 105%
C/C(=N\Nc1nc(C)cs1)c1cc2ccccc2o1 | 93.1%
